Compound activity (PubChem BioAssay)
Shown are actives, neighbours in structure and some others; about 1.8% of the full set was active somewhere.
Vif-A3F inh = blocks the Vif interaction with APOBEC3F; HeLa A3F-eYFP + Vif (tagged APOBEC3F with the HIV-1 protein that degrades it), YFP fluorescence increase; AID 602313; 390,000 compounds, 0.2% hits; Potency, µM (titrated, usually from 46.1 µM), without a hit: top-dose activity, negative = active; also: % of control where 0% means no effect; nearly all actives have a fitted effect of over 65% in size
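Fluorescence increase (Ex 488/Em 500-530) after overnight compound treatment at 37 deg C flags inhibition of Vif-driven A3F-eYFP loss in stable HeLa A3F-eYFP/Vif cells seeded overnight beforehand.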
rTrxR1 inhibitor = blocks rat thioredoxin reductase 1; Potency, µM (highest dose often 114 µM), inactives show at the top dose activity change, negative = inhibition, hits mostly inhibitors; AID 588453; recombinant rTrxR1, NADPH fluorescence consumption, selenite substrate; 390,000 compounds, 1% hits; O89049; also: % is scaled to controls: 0 for no effect and ±100 for the full control effect; nearly all actives have a fitted effect of over 65% in size
Target sequence (O89049 whole entry, looked up): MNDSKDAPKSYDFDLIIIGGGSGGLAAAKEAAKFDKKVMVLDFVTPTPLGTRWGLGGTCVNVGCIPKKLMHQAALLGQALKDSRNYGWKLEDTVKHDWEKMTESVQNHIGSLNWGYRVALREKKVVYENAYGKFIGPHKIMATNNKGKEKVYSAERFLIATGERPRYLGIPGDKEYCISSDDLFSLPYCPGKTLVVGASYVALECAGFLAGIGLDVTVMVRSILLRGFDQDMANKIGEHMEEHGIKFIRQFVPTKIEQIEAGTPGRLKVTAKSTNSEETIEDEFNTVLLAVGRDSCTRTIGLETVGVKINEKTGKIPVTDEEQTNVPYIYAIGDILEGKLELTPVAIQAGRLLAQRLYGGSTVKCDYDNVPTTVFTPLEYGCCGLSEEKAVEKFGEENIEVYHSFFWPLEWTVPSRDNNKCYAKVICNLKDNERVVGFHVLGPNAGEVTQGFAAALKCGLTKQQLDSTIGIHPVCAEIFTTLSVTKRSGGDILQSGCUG
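Rat TrxR1 (90 nM in the dispensed reagent) was pre-reduced with 400 uM NADPH for 5 min at room temperature, then incubated with compound for 15 min. After 400 uM selenite was added, NADPH fluorescence (Ex 340/Em 450 nm) was followed for 8 min.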
Vif-APOBEC3G blk = inhibitors of Vif-APOBEC3G interaction; HeLa A3G-eYFP + Vif (tagged APOBEC3G with the HIV-1 protein that degrades it), YFP fluorescence, overnight; Potency, µM (titrated, usually from 46.1 µM), without a hit: top-dose activity, negative = active, hits mostly inhibitors; 410,000 compounds, 0.076% hits; also: % is scaled to controls: 0 for no effect and ±100 for the full control effect; nearly all actives have a fitted effect of over 60% in size
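Read-out is eYFP fluorescence (Ex 488/Em 500-530) from Vif-expressing HeLa A3G-eYFP cells; more signal means A3G escaped Vif-mediated degradation. Cells plated overnight, compound pinned in, incubated overnight at 37 deg C.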
TrxR1 substrate = substrates of rat thioredoxin reductase 1 | O89049 | purified TrxR1 substrate turnover, NADPH consumption readout | Potency, µM (titrated, usually from 114 µM), inactives show top-dose activity change, negative = substrate turnover | 390,000 compounds, 0.01% hits | AID 588456; also: % is scaled to controls: 0 for no effect and ±100 for the full control effect; nearly all actives have a fitted effect of over 50% in size
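Rat TrxR1, dispensed at 90 nM, was prereduced with 400 uM NADPH (final) for 5 min at ~22 deg C, then incubated with compound 15 min before 400 uM selenite. A first-read NADPH fluorescence drop versus no-compound background flagged substrates.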
VDR inhibitor = vitamin D3 receptor (human) inhibition; Potency, µM, for inactives: max response, negative = inhibition, actives largely listed as inhibitors; 400,000 compounds, 0.93% hits; VDR-SRC2-3 peptide fluorescence polarization, 2 h; AID 504847; P11473; also: % is scaled to controls: 0 for no effect and ±100 for the full control effect
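Inhibition of the VDR/SRC2-3 peptide interaction is quantified by fluorescence polarization. Compounds (23 nl, pintool) incubate with the reagents for 2 hours at ambient room temperature.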
VDR inh confirm = confirmation of human vitamin D receptor inhibitors | shares compounds with VDR inhibitor | VDR-coactivator inhibition assay, qHTS confirmation | Potency, µM, hits mostly inhibitors | 840 compounds, 89% hits
VDR FP fluor = confirmation of human VDR-coactivator binding inhibitors, fluorescein label | shares compounds with VDR inhibitor | VDR-coactivator binding, fluorescein fluorescence polarization | Potency, µM (highest dose often 57.1 µM), for inactives: at the top dose activity change, negative = inhibition, hits mostly inhibitors | 840 compounds, 48% hits | AID 602200
VDR bla reporter = inhibits human VDR in beta-lactamase reporter cells. shares compounds with VDR inhibitor. VDR beta-lactamase reporter cells, FRET ratio; cells co-treated with VDR agonist LG190178. Potency, µM (series often up to 46.1 µM), inactives show at the top dose activity change, negative = inhibition, most hits filed as inhibitors. 840 compounds, 23% hits. AID 602202; also: % is scaled to controls: 0 for no effect and ±100 for the full control effect
VDR viability = counter-screen for vitamin D receptor inhibitors: cytotoxicity; shares compounds with VDR inhibitor; cytotoxicity counter-screen, cell viability, qHTS; Potency, µM (titrated, usually from 48.3 µM), inactives show at the top dose activity change, negative = cytotoxicity, most hits filed as cytotoxic; 840 compounds, 18% hits; AID 602204;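 also: plate controls were DMSO for no effect and high-concentration cycloheximide for full effect; nearly all actives have a fitted effect of over 75% in size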
Active calls of the source: *; i = inactive; ? = inconclusive; / = not tested or not shown; [ ] = another dose, or the depositor's remark. Calls follow the shape of the dose curve; as a rule, active = well fitted curve in the direction sought with a large enough effect; inconclusive = small, poorly fitted or top-dose-only effect, or another doubt; inactive = no such curve, though single readings can be large; an effect the other way counts as inactive or inconclusive. Potency is read from the fitted curve at half-maximal effect.

SMILES | Vif-A3F inh | rTrxR1 inhibitor | Vif-APOBEC3G blk | TrxR1 substrate | VDR inhibitor | VDR inh confirm | VDR FP fluor | VDR bla reporter | VDR viability
COC(=O)C1=C(C(=O)OC)[C@]2([C@@H]3CC=CCN[C@@H](Cc4ccccc4)C(=O)N3Cc3ccccc3)C=C[C@H]1O2 | 0% | 17% | 0% | -2% | -8% | / | / | / | /
COc1ccc(OC)c(NC(=O)CS(=O)(=O)c2ccccc2)c1 | -11% | -9% | 0% | 2% | -7% | / | / | / | /
O=C(Nc1nnc(-c2ccccc2)s1)C1CCCN(C(=O)c2ccoc2)C1 (centres undefined) | / | ? | 0% | 0% | 45µM* | 16* | 8.9µM* | ? | -3%
COc1ccc(/C=C2/C(=O)N(c3ccccc3)N=C2C)cc1Br | -5% | ? | -13% | -5% | 50µM* | 9.5* | ? | 20% | 4%
COc1ccc(-n2c(SC)nc(O)c(Cc3ccccc3)c2=O)cc1 | -13% | 24% | 0% | 1% | -13% | / | / | / | /
O=C(NC1CCCCC1)C(c1ccncc1)N(Cc1ccccc1)C(=O)c1ccc(-c2ccccc2)[nH]1 (centres undefined) | -5% | ? | 2% | -2% | 4% | / | / | / | /
CC(C)c1nnc(NC(=O)CCS(=O)(=O)Cc2ccccc2)s1 | 7% | 13% | -2% | -3% | -5% | / | / | / | /
COc1ccc(C(=O)/C=C/c2ccccc2F)c(OC(=O)c2ccc([N+](=O)[O-])cc2)c1 | 10% | -9% | -26% | -5% | ? | ? | 6.3µM* | ? | -23%
O=C(NC1(O)C(=O)c2ccccc2C1=O)c1ccc(C(F)(F)F)cc1 | -3% | -10%[57.1 µM] | -4% | -7%[57.1 µM] | 1.8µM* | 4.7* | ? | 22% | 11%
O=[N+]([O-])c1c(NCCCO)cc(Sc2nc3ccccc3s2)c2nonc12 | -27% | 0.63µM* | -21% | -1% | 16µM* | 6* | ? | ? | ?
Cc1ccc(S(=O)(=O)N2CCN(c3nc(-c4cccs4)nc4cccnc34)CC2)cc1 | / | ? | -1% | 2% | -7% | / | / | / | /
O=C(NNc1cc(Br)c(O)c(Br)c1)c1ccccc1 | -4% | ? | -21% | 5%[57.1 µM] | 79µM* | ? | ? | -4% | 1%
CCOC(=O)CSC1=NC(=O)/C(=C\c2ccc(OC(C)=O)cc2)S1 | ? | 8.9µM* | 1% | -8% | 20µM* | 13* | ? | ? | ?
COc1ccc(C(=O)NC(C)CCc2ccccc2)cc1[N+](=O)[O-] (centres undefined) | -13% | -3% | 4% | -9% | -9% | / | / | / | /
CC1=CC(=C(c2ccc(N)cc2)c2ccc(N)cc2)C=CC1=N | / | -5% | 8% | -7% | ? | / | / | / | /
NCCCCCCC(O)(P(=O)(O)O)P(=O)(O)O | / | / | / | / | 11% | / | / | / | /
COc1ccc(NS(=O)(=O)c2ccc(Br)cc2)cn1 | 15% | 7% | 1% | -2% | 8% | / | / | / | /
Clc1ccccc1-c1ccc2ncnc(NCCN3CCOCC3)c2c1 | / | / | / | / | -18% | / | / | / | /
O=C(NCc1ccccc1)c1nc(S(=O)(=O)Cc2ccc(F)cc2)ncc1Cl | -12% | 3.5µM* | -6% | -1% | 32µM* | 3.2* | 7.9µM* | 21µM* | 19µM*
O=C1N=c2ccccc2=C1c1c(O)n(-c2cccc(F)c2)[nH]c1=O | 3% | -8% | 0% | -2% | 71µM* | 6* | ? | -2% | -2%
S=Cc1nc2ccccc2[nH]1 | / | -4% | -2% | 2% | / | / | / | / | /
C=CCOc1cccc(C(=O)/C=C2/C(=O)Nc3ccccc32)c1 | -1% | -13% | ? | -2% | ? | 8.4* | 8.9µM* | ? | ?
CCOc1ccc(-n2c(N)c(C(=O)N3CCN(C)CC3)sc2=S)cc1 | -5% | -4% | -8% | -11% | -3% | / | / | / | /
CC(C)(C)NC(=O)C(c1ccc(O)cc1)N(Cc1ccco1)C(=O)CCC(=O)Nc1ccccn1 (centres undefined) | 5% | 15% | -2% | 6% | -11% | / | / | / | /
c1ccc(CN(CCN(Cc2ccccn2)Cc2ccccn2)Cc2ccccn2)nc1 | / | / | / | / | 5% | / | / | / | /
SMILES | Vif-A3F inh | rTrxR1 inhibitor | Vif-APOBEC3G blk | TrxR1 substrate | VDR inhibitor | VDR inh confirm | VDR FP fluor | VDR bla reporter | VDR viability
COc1ccccc1-c1nc(S(=O)(=O)c2ccc(Cl)cc2)c(N(C)C)o1 | -11% | ? | -2% | 5%[57.1 µM] | -14% | / | / | / | /
O=C(CSc1ncc(-c2ccccc2)[nH]1)Nc1cccc(Br)c1 | -7% | -3% | 0% | -10% | 0% | / | / | / | /
O=C(c1ccc(Cl)cc1)C(CN1CCCCC1)c1ccccc1 (centres undefined) | 6% | 25µM* | -16% | 4% | 20µM* | ? | 22µM* | 13µM* | 18µM*
Cc1ccc(C(=O)NC2(O)C(=O)c3ccccc3C2=O)cc1C | 1% | 17%[57.1 µM] | -1% | -3% | 10µM* | ? | ? | 13% | -1%
Cc1ccc(CN2C(=O)C(=O)c3cc(C)ccc32)cc1 | -30% | 23% | ? | 9% | ? | / | / | / | /
C=CCn1c(Sc2ncc([N+](=O)[O-])s2)n[nH]c1=O | -10% | 0.32µM* | -11% | 12%[57.1 µM] | 28µM* | 15* | ? | 26µM* | ?
CC(C)c1nnc(NC(=O)CCS(=O)(=O)c2nc(-c3cccs3)cc(C(F)(F)F)n2)s1 | -2% | 35µM* | ? | 14% | 22µM* | 9.5* | ? | ? | ?
COc1cc(N(C)C)ccc1/C=C1\C=Cc2ccccc21 | / | -13% | 1% | -8% | / | / | / | / | /
Cc1cccc(CS(=O)(=O)c2ncc(Cl)c(C(=O)NCc3ccccc3)n2)c1 | 4% | 6.3µM* | ? | -2% | 16µM* | 4.7* | 7.9µM* | 15µM* | 23µM*
Cc1ccc(NC(=O)c2nc(S(=O)(=O)Cc3ccccc3)ncc2Cl)cc1 | 0% | 8.9µM* | -4% | -2% | 25µM* | 19* | ? | ? | ?
O=C1NCCN1c1ncc([N+](=O)[O-])s1 | 10% | 6% | -2% | -2% | -10% | / | / | / | /
COc1ccc(CC(=O)Nc2sc3c(c2C(=O)Nc2c(C)cccc2C)CCCCC3)cc1 | 2% | 0% | 0% | 11%[11.4 µM] | -20% | / | / | / | /
COc1ccc(OCCOC(=O)CN2C(=O)NC3(CCCC3)C2=O)cc1 | -24% | -4% | -1% | -2% | 14% | / | / | / | /
Cc1nnc(Sc2cc(NCCCO)c([N+](=O)[O-])c3nonc23)s1 | 12% | ? | -21% | 6%[57.1 µM] | 45µM* | 13* | 11µM* | ? | ?
